From PMC5540273 (PLoS ONE, 2017)
Read-outs that look alike come from different tables or passages of the source.

Experiments:
MLK1 = system: T1, MLK1; details: concentration: 1 μM, replicates: in singlicate; n = 1
T1 construct: gene MAP3K9

MLK2 = details: concentration: 1 μM, replicates: in singlicate; n = 1
MLK3 = details: concentration: 1 μM, replicates: in singlicate; n = 1
MRCKA = details: n = 1
MRCKB = system: T2, MRCKB; details: concentration: 1 μM, replicates: in singlicate; n = 1
T2 construct: gene CDC42BPB

MST1R = details: concentration: 1 μM, replicates: in singlicate; n = 1
MST1 = system: T3, MST1; details: concentration: 1 μM, replicates: in singlicate; n = 1
T3 construct: gene STK4

MST2 = system: T4, MST2; details: concentration: 1 μM, replicates: in singlicate; n = 1
T4 construct: gene STK3

MST3 = system: T5, MST3; details: concentration: 1 μM, replicates: in singlicate; n = 1
T5 construct: gene STK24

MST4 = details: concentration: 1 μM, replicates: in singlicate; n = 1
[1] = concentration: 1 μM, replicates: in singlicate
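Also: KINOMEscan kinase panel screen.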

SMILES	%Inh (MLK1) [%]	%Inh (MLK2) [%]	%Inh (MLK3) [%]	%Inh (MRCKA; 1 µM) [%]	%Inh (MRCKB) [%]	%Inh (MST1R) [%]	%Inh (MST1) [%]	%Inh (MST2) [%]	%Inh (MST3) [%]	%Inh (MST4) [%]	%Inh (MRCKA; [1]) [%]
CCn1c(-c2nonc2N)nc2c(C#CC(C)(C)O)ncc(OCCCCN)c21.O=C(O)C(F)(F)F.O=C(O)C(F)(F)F [GSK507274]	0	0	0	17	5	33	3	0	0	2	–
CSc1cccc2c(-c3ccncn3)c(-c3ccc(F)cc3)nn12 [GW514786]	14	19	12	–	14	18	5	14	5	6	25
FC(F)(F)c1ccc(/C=C/c2cncnc2Nc2ccc3[nH]c(Cc4ccccc4)nc3c2)cc1 [GW709199]	19	11	1	–	26	0	2	0	0	0	31
COc1ccc(-c2coc3ccc(-c4nnc(SCc5ccc(OC)c(C(F)(F)F)c5)o4)cc23)cc1	14	0	0	–	0	0	32	11	17	0	0
COCCOCCOc1cc2ncc3c4ccc(C#N)cc4[nH]c3c2cc1OC	22	0	53	–	24	0	12	76	0	0	12
Cl.c1ccc(-c2ccc3c(Nc4ccc5[nH]ccc5c4)ccnc3c2)nc1 [GW440138]	0	0	0	–	0	35	0	0	9	0	6
Cc1ccc(C(=O)Nc2ccc(Nc3ccnc4cc(-c5nccs5)ccc34)cc2O)cc1.Cl [GW494702]	0	0	0	–	0	34	0	5	3	0	1
CCCCc1nn2ncccc2c1-c1ccnc(Nc2ccc(N3CCN(C)CC3)cc2)n1 [GW684941]	0	5	0	–	17	45	0	0	1	0	19
COc1ccc(Nc2nccc(N3CCC(NC(=O)Nc4cccc(OC)c4)C3)n2)cc1 (stereo not shown) [GSK1379742]	0	0	25	–	0	9	0	31	0	0	11
c1ccc(-c2cnc3nccnn23)cc1 [AH20685]	0	0	0	–	0	38	5	0	0	0	0
CCS(=O)(=O)c1ccc(OC)c(Nc2nccc(-c3c(-c4cccc(NC(=O)c5c(F)cccc5F)c4)nn4ncccc34)n2)c1 [GSK326180]	0	0	0	–	11	0	21	28	0	0	24
Cn1cc(-c2ccc3c(c2)CCN3C(=O)Cc2cccc(Cl)c2)c2c(N)ncnc21 [GSK2606590]	70	77	73	–	0	38	97.2	0	17	19	0
O=C(Nc1cccc(-c2nn3ncccc3c2-c2ccnc(Nc3ccccc3)n2)c1)c1c(F)cccc1F [GSK198271]	0	0	11	–	88	15	47	100	12	0	69
C[C@@H](Oc1cc(-n2cnc3cc(-c4ccnc(NCCS(C)(=O)=O)c4)ccc32)sc1C(N)=O)c1ccccc1Cl [GSK907232]	14	20	42	–	8	57	64	0	0	4	0
Cc1ccc(C(=O)N2CC[C@@H](O)C2)cc1-n1c(C)cc(OCc2ccc(F)cc2F)c(Br)c1=O	0	5	0	–	0	3	0	5	5	0	0
Cc1cccc(NC(=O)Nc2ccc(Oc3ncnc4ccn(C)c34)cc2)c1	2	0	0	–	0	7	14	0	0	0	0
C[C@@H]1CC[C@@H](C(=O)Nc2ccccc2)CN1c1cc(-c2ccc3c(N)n[nH]c3c2)nc(N)n1 [GSK2286062]	7	0	13	–	0	26	0	0	11	0	0
Oc1cc(Nc2ccnc3cc(I)ccc23)ccc1F [GW552771]	0	13	0	–	0	28	9	0	2	0	0
Cn1cc(-c2ccc3c(c2)CCN3C(=O)Cc2cccc(F)c2)c2c(N)ncnc21 [GSK2603358]	20	11	37	–	0	49	95.8	69	15	8	5
Cl.Cl.NCC(NC(=O)c1cc(-c2ccccc2)c(-c2ccnc3[nH]ccc23)s1)c1ccccc1 (stereo not shown) [GSK1321561]	0	23	11	–	90.7	42	0	0	0	27	73
Clc1ccc(-c2nn3ncccc3c2-c2ccnc(Nc3ccc4c(c3)OCCO4)n2)cc1 [GW829116]	0	16	0	–	0	0	0	9	0	0	34
NCCCC(NC(=O)c1cc(Br)c(-c2ccnc3[nH]ccc23)s1)c1ccccc1.O=C(O)C(F)(F)F.O=C(O)C(F)(F)F (stereo not shown) [GSK1287544]	0	15	0	–	98.8	17	0	0	0	11	63
